In all, about 310,000 compounds went through this assay and about 14,000 (4.5%) showed an effect of 50% or more. The effect is printed as a negative number. Many of the other results were omitted from the sample, so strong results are more common in it than they were.
These molecules were tested against human ether-à-go-go-related gene (hERG) potassium channel (human, UniProt Q12809) (assay: primary screen, population patch clamp on CHO cells stably expressing hERG; higher = less effect of the substance).
Chain of human ether-à-go-go-related gene (hERG) potassium channel (Q12809 whole entry, looked up): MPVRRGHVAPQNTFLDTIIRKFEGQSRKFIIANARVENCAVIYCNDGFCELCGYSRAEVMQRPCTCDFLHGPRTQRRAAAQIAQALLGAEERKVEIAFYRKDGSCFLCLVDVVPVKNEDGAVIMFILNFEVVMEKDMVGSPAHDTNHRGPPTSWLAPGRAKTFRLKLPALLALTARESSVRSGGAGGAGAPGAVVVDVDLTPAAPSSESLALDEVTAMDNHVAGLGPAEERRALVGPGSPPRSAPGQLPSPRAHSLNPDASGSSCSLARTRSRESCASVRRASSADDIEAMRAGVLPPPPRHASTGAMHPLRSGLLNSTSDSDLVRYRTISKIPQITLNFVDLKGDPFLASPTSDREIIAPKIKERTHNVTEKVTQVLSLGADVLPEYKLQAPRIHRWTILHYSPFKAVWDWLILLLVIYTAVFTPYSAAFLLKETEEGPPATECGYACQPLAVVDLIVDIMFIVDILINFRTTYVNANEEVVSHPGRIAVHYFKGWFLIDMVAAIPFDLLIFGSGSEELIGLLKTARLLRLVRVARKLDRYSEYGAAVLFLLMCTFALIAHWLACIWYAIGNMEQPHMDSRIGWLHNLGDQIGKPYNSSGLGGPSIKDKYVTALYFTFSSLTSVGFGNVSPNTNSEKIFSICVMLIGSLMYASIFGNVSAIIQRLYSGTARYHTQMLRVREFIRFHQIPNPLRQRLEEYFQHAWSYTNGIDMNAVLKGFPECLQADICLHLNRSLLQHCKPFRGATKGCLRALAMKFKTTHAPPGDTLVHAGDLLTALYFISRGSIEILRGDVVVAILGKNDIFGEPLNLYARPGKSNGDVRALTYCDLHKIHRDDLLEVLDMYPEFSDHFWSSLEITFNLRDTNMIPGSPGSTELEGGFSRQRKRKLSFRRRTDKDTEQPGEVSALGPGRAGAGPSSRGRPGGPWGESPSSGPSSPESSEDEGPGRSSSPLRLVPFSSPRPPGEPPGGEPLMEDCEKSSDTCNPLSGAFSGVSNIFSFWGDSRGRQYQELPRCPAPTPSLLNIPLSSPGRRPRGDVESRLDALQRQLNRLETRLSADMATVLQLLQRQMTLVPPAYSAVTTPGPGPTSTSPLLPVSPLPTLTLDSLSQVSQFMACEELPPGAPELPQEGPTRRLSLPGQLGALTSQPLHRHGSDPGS
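Also: peak tail current of the secondary pulse compared with the same well before compound.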

| SMILES | hERG current change (%, negative = inhibition) at 10uM |
| --- | --- |
| COc1ccc(C(=O)CSc2nnc(CN3CCCCC3)n2-c2ccc(F)cc2)cc1 | -57.7% |
| Cn1c(=O)[nH]c(=O)c2c1[nH]c(=S)n2Cc1ccccc1 | 17.5% |
| CCc1c(C)nc2ncnn2c1N1CCCC(C(=O)NCCc2ccccc2)C1 (stereo not drawn) | -15.2% |
| Cc1cccc(Cn2c(=O)c3c(nc4n3CCN4Cc3ccco3)n(C)c2=O)c1 | -52.2% |
| Cc1ccc(C(=O)COC(=O)CNC(=O)c2ccc(Br)o2)cc1[N+](=O)[O-] | 4.86% |
| COCCCN1CC(=O)N2C(c3ccccc3)c3[nH]c4ccccc4c3C[C@H]2C1=O (stereo partly drawn) | -11.3% |
| O=C(OCc1ccc(F)cc1)c1cc(S(=O)(=O)N2CCCCC2)ccc1N1CCOCC1 | 2.16% |
| O=C(c1ccco1)N1CCN(c2cccc(Cl)c2)CC1 | -11.5% |
| CCOC(=O)c1sc2c(c1C)c(=O)n(Cc1ccccc1)c(=O)n2CCN(C)C | -58.9% |
| Cn1cc(CNCc2ccc(-n3cccn3)cc2)c(-c2ccccc2F)n1 | -62.2% |
| CC(C)CN1CCN(Cc2cccc3ncccc23)CC1CCO (stereo not drawn) | -2.49% |
| CN1CCN(C(=O)/C=C/c2cccc(Cl)c2)CC1 | -6.45% |
| CCN(CC(=O)NCc1cccs1)C(=O)c1ccc(S(=O)(=O)N(C)C)cc1 | 48.6% |
| COc1ccc(NC(=S)NCc2ccc3c(c2)cc(C)n3C)cc1 | 5.5% |
| CCCCN(C(=O)CCC(=O)Nc1cc(C)on1)C(C(=O)NC(C)(C)CC)c1cccc(OC)c1OC (stereo not drawn) | 1.4% |
| O=C(NCC1CCCO1)c1onc(CSc2cccc3ccccc23)c1C(=O)O (stereo not drawn) | 14.4% |
| CCOC(=O)N1CCN(Cc2nc3ccc([N+](=O)[O-])cc3c(=O)n2-c2ccccc2F)CC1 | -69.9% |
| COc1ccccc1NC(=O)c1cc2c(=O)n(C)c3ccccc3c2n1C | 1.19% |
| CC1CC(C)CN(C(=O)CNS(=O)(=O)c2ccc(Br)s2)C1 (stereo not drawn) | -1.92% |
| CCn1c(N2CCN(S(=O)(=O)c3ccccc3C(F)(F)F)CC2)nc2ccccc21.Cl | -39.6% |
| CCOC(=O)N1CCN(CC(=O)Nc2c(C(=O)OC)[nH]c3ccccc23)CC1 | -10.2% |
| O=C1CC(c2ccccc2)CC(=O)C1CS(=O)(=O)c1ccccc1 (stereo not drawn) | 18.1% |

| SMILES | hERG current change (%, negative = inhibition) at 10uM |
| --- | --- |
| CCCOC(=O)c1ccc(O)cc1 | 16.5% |
| Cl.c1ccc2c(N3CCOCC3)nc(N3CCOCC3)nc2c1 | -19.4% |
| Cc1noc(NS(=O)(=O)c2ccc(N/C=C/C(=O)c3ccncc3)cc2)c1C | -13% |
| CN(C)CCCNC(=O)/C(=C\C=C\c1ccccc1)NC(=O)c1ccc([N+](=O)[O-])cc1 | -71.2% |
| N#Cc1nc(-c2ccc(OCc3ccccc3)cc2)oc1N1CCOCC1 | 10.4% |
| CCOC(=O)/C=c1\s/c(=C\c2c(OC)ccc3ccccc23)c(=O)n1CC(=O)NCC1CCCO1 (stereo not drawn) | 2.13% |
| O=C(c1ccc([N+](=O)[O-])cc1)N1CCN(C2=NS(=O)(=O)c3ccccc32)CC1 | -46.2% |
| O=C(c1ccc2c(c1)OCO2)C1CCCN(Cc2ccc(F)c(F)c2)C1 (stereo not drawn) | -65.4% |
| N#Cc1ccc(OCc2nnc(SCC(=O)c3ccccc3)n2-c2ccccc2)cc1 | -40.8% |
| O=C(N/N=C/c1cccc([N+](=O)[O-])c1)c1ccc2c(c1)OCCO2 | 7.63% |
| CC(C)CCN1CCC(n2nccc2NC(=O)C2CCOC2)CC1 (stereo not drawn) | 15.3% |
| CC(=O)c1sc(NC(=O)CSCc2c(C)noc2C)nc1-c1ccccc1 | -27.4% |
| CCC(C)NC(=O)CSC1=Nc2ccccc2C2=NC(CC(=O)NCc3ccc(F)cc3)C(=O)N12 (stereo not drawn) | -11.4% |
| O=C(Cn1c(=O)c2cccn2c2cccnc21)N1CCN(c2ccc(Cl)cc2)CC1 | -47% |
| COn1c(-c2ccc(Cl)cc2)nc2ccc(Cl)cc21 | -4.56% |
| O=C(O)C(=O)O.c1ccc(-c2ccccc2OCCN2CCCCC2)cc1 | -45.9% |
| C=CCc1ccccc1OCC(O)CN1CCN(Cc2ccc3c(c2)OCO3)CC1 (stereo not drawn) | -91% |
| Cc1ccc(C(CC(=O)N2CCCCC2)c2ccccc2)c(O)c1C (stereo not drawn) | -22.1% |
| COc1ccc(C2C3=C(CC(C)(C)CC3=O)Nc3c2c(=O)[nH]c(=O)n3Cc2ccccc2)cc1 (stereo not drawn) | 8.57% |
| CC(=O)N1CCN(c2ccc(NC(=O)c3ccc(C)cc3)cc2)CC1 | 5.89% |
| CCN(CC)CCNC(=S)NC(=O)c1cn(-c2ccccc2)nc1-c1ccc(OC)cc1 | -27.3% |
| OCC1(CCc2ccccc2)CCN(Cc2c(F)ccc(F)c2F)CC1 | -36.9% |

| SMILES | hERG current change (%, negative = inhibition) at 10uM |
| --- | --- |
| O=C(N/C(=C/c1ccc([N+](=O)[O-])cc1)C(=O)N1CCOCC1)c1ccco1 | -70.1% |
| Cc1noc(N)c1C1(O)C(=O)Nc2c(Cl)cc(Cl)cc21 (stereo not drawn) | 0.32% |
| O=C1CC(N2CCC(c3nc4ccccc4o3)CC2)C(=O)N1c1ccc(Cl)c(C(F)(F)F)c1 (stereo not drawn) | 6.87% |
| O=C(O)c1ccc(-[n+]2c(-c3ccccc3)cc(-c3ccccc3)cc2-c2ccccc2)cc1.[O-][Cl+3]([O-])([O-])[O-] | 14.8% |
| COCCNC(=O)/C(=C/c1ccccc1Cl)c1ccccc1 | -0.406% |
| COC(=O)c1ccc(N2C(=O)C3CC=CC(C)C3C2=O)cc1 (stereo not drawn) | 19.3% |
| C=C(C)c1cccc(C(C)(C)NC(=O)N2CCN(c3ncccn3)CC2)c1 | 0.0429% |
| COc1ccc(N(C(C)C(=O)N/N=C/c2ccc(OCC(C)C)cc2)S(C)(=O)=O)cc1 (stereo not drawn) | -9.12% |
| Cc1cc(OCC(=O)Nc2c(C)n(C)n(-c3ccccc3)c2=O)ccc1[N+](=O)[O-] | -23.5% |
| Cc1ccnc(NC(=O)c2cc3ccccc3oc2=O)c1 | 8.47% |
| O=c1c2ccccc2ncn1Cc1ccco1 | -19.8% |
| O=S(=O)(c1cccc(C(F)(F)F)c1)N1CCC(c2nc3ccccc3[nH]2)CC1 | 0.277% |
| CC(C)(C)c1ccc(C(=O)NCCN2CCCC2)cc1.Cl | -6.48% |
| O=C(COc1ccc(-c2ccccc2)cc1)N/N=C/c1ccccc1Br | 19.7% |
| CCc1cc(C(c2cccc(OC)c2)N2CCOCC2)c(NC(=O)c2ccccc2)s1 (stereo not drawn) | -1.91% |
| COc1ccc(NC(=O)C/C(C)=N/NC(=O)c2ccncc2)c([N+](=O)[O-])c1 | -59.8% |
| CC1CCCN(C(=O)c2ccc([N+](=O)[O-])o2)C1 (stereo not drawn) | 21.6% |
| Nc1ccc(C(=O)N2CCN(S(=O)(=O)/C=C/c3ccccc3)CC2)cc1[N+](=O)[O-] | -43.9% |
| CCOc1cccc(OCCNC2CCCC2)c1.O=C(O)C(=O)O | 5.28% |
| COCCOC(=O)c1c(C)oc2ccc(NS(=O)(=O)c3cccs3)cc12 | -51.4% |
| O=C(C[n+]1cccc2ccccc21)c1ccccc1.[Br-] | -1.84% |
| COc1ccc(N2C(=O)CC(N3CCN(C4CCc5ccccc5C4)CC3)C2=O)cc1 (stereo not drawn) | -61.7% |

| SMILES | hERG current change (%, negative = inhibition) at 10uM |
| --- | --- |
| COc1ccc(-c2nnc(SCC(=O)Nc3cc(C)on3)o2)cc1 | 14.4% |
| O=C(NCc1ccco1)c1ccc2c(=O)n(CC3CCCO3)c(=S)[nH]c2c1 (stereo not drawn) | -1.68% |
| Br.CCCCN1C2=NCCCN2c2ccccc21 | -54.5% |
| Cc1ccc(C)n1-c1ccc(-c2nnco2)cc1 | 8.42% |
| CCn1cc(C(=O)O)c(=O)c2cnc(N3CCNCC3)nc21 | -65.4% |
| CC1(C)CC(=O)C2=C(C1)OC1=C(C(=O)CC(C)(C)C1)C2c1ccc(O)c([N+](=O)[O-])c1 | 14% |
| CCC(CC)c1nnc(NC(=O)C2CC(=O)N(CCc3ccc(OC)c(OC)c3)C2)s1 (stereo not drawn) | -0.537% |
| COc1ccc(C(=O)NNC(=O)C23CC4CC(CC(C4)C2)C3)cc1OC | 0.327% |
| COc1cccc(C2=NOC(C(=O)NCc3cccnc3)C2)c1 (stereo not drawn) | 35.6% |
| COc1cccc(C(=O)Nc2ncc3c(n2)CC(c2ccc(OC)cc2OC)CC3=O)c1 (stereo not drawn) | -17.3% |
| COc1ccc(C(=O)N2CCN(C)C(=O)[C@@H]2C)cc1OC1CCN(C(C)=O)CC1 | 12.6% |
| Br.CCCCCCCCn1c2c(c(=N)c3c1CCC3)CCCC2 | -76.1% |
| CCOC(=O)Oc1ccc2oc(=O)cc(C)c2c1 | 15.9% |
| CCCCOc1ccc(CCN)cc1Cl.Cl | -13.7% |
| O=C(CC1C(=O)CCCC1=O)c1ccccc1 | 25.1% |
| Cc1[nH]c2ccc(Cl)cc2c(=O)c1CN1CCCC1 | 1.86% |
| Cc1c(CN(C)Cc2cn(C)nc2-c2ccccc2F)[nH]c2ccccc12 | -6.24% |
| COc1ccccc1S(=O)(=O)Cc1ccc(C(=O)NC2CC2)o1 | 18.5% |
| CC(O)CCc1ccc(O)cc1 (stereo not drawn) | 11.7% |
| O=C1N(CC(=O)N2CCc3ccccc32)CCN1Cc1ccccc1Cl | -12.1% |
| COc1ccc(CNS(=O)(=O)c2ccc(S(=O)(=O)N3CCCCC3)cc2)cc1 | 7.34% |
